From PubChem BioAssay
An excerpt weighted towards active compounds, which were near 12% of everything screened.
L major viab – reduces viability of Leishmania major promastigotes; resazurin fluorescence viability; inhibition, % at 10 µM; 200,000 tested, 9% active; in the data active = inhibition above about 50%;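 note: promastigotes grown with compound for 44 hours at 28 °C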
WT yeast gro inh – growth inhibition of WT yeast, mitochondrial fusion screen | mitochondrial fusion phenotypic screen, WT strain | 190,000 tested, 2.1% active | inhibition, % at 10 µM; in the data active = inhibition above about 58%; tested in S. cerevisiae
Calpain2 inh – inhibitors of pig calpain II. purified calpain II, fluorogenic peptide substrate, 30 min. inhibition, % at 16 µM. 220,000 tested, 0.37% active. AID 1236;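 active = inhibition above about 50%, limit read from the data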
Cl transport mod – KCC2 (human) Cl- transport modulation | Q9H2X9 | KCC2 cells, thallium flux FluoZin-2 fluorescence | B-score of Tl+ flux slope (higher = more flux/activation; lower = inhibition) at 10 µM | 190,000 tested, 2.2% active | AID 1456;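 active = thallium flux slope and its plate-corrected score both differing from the plate sample mean at a set confidence after two filtering rounds, in either direction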;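 note: slope of fluorescence scaled to starting intensity during 10 to 20 s after thallium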
ROMK mod – modulates human ROMK potassium channel activity | 130,000 tested, 2% active | B-score at 10 µM | Tet-inducible ROMK, thallium flux fluorescence; actives lie on both sides | P48048;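 active = signal ratio slope over the read window, or its plate-corrected B-score, at least 3 SD from the plate mean, either direction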;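 note: B-score of the F/F0 ratio slope over 7 to 12 s after thallium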
Target sequence (P48048 whole entry, looked up): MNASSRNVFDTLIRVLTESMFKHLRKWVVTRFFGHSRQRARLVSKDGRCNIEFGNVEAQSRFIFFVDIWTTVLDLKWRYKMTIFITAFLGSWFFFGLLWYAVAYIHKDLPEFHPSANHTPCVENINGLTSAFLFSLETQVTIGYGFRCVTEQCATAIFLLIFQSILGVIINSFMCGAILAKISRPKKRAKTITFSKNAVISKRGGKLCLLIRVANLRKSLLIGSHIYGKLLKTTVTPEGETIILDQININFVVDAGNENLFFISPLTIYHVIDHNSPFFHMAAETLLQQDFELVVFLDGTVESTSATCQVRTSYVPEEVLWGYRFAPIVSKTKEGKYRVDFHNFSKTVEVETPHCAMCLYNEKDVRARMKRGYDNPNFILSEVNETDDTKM
A number is an active result.

How did COC(=O)c1cc2oc3ccccc3c2n1CC(=O)Nc1ccccc1OC do in these assays?
L major viab: 83; WT yeast gro inh: inactive; Calpain2 inh: inactive; Cl transport mod: inactive

Results for O=C(NCc1ccccc1Cl)C1CCN(c2cnccn2)CC1 ?
L major viab: inactive; WT yeast gro inh: inactive; Calpain2 inh: inactive; Cl transport mod: inactive; ROMK mod: inactive

Results for C=CCn1c(-c2ccc(C)cc2)nc2ccccc21 ?
L major viab: 87; WT yeast gro inh: inactive; Calpain2 inh: inactive; ROMK mod: inactive

What do the screens show for `CCCCOc1ccc(C2C3CN(C(=O)OCC)CC=C3C(C#N)=C(N)C2(C#N)C#N)cc1OC` (stereo not drawn)?
L major viab: inactive; WT yeast gro inh: 62; Calpain2 inh: inactive; Cl transport mod: inactive; ROMK mod: inactive

Results for N#CC1=C(N)C(C#N)(C#N)[C@H](c2ccoc2)[C@H]2CN(Cc3ccccc3)CC=C12 ?
L major viab: 56; WT yeast gro inh: inactive; Calpain2 inh: inactive; Cl transport mod: inactive

What do the screens show for `CNCCCNCc1ccc(SC)cc1`?
L major viab: inactive; WT yeast gro inh: inactive; Calpain2 inh: inactive; Cl transport mod: inactive; ROMK mod: inactive

Results for O=C(CSc1nc2ccccc2c(=O)n1-c1ccccc1F)Nc1ccc2c(c1)CCC2 ?
L major viab: 98.5; WT yeast gro inh: inactive; Calpain2 inh: inactive; Cl transport mod: inactive

What do the screens show for `CCn1c(SCC(=O)Nc2ccccc2C(=O)OC)nnc1-c1cccc(C)c1`?
L major viab: inactive; WT yeast gro inh: inactive; Calpain2 inh: inactive; Cl transport mod: inactive; ROMK mod: inactive

Results for Cc1ccc(S(=O)(=O)c2c(C)cc(C)nc2Cl)c(C)c1 ?
L major viab: 101; WT yeast gro inh: inactive; Calpain2 inh: inactive

What do the screens show for `COc1ccc([N+](=O)[O-])cc1NC(=O)CSCc1ccc(Br)cc1`?
L major viab: inactive; WT yeast gro inh: inactive; Calpain2 inh: inactive; Cl transport mod: inactive; ROMK mod: inactive

What do the screens show for `O=C(Nc1ccc(N2CCOCC2)c(Cl)c1)c1cccnc1`?
L major viab: inactive; WT yeast gro inh: inactive; Calpain2 inh: inactive; Cl transport mod: inactive; ROMK mod: inactive

Results for CCOC(=O)C1=C(c2ccccc2)Nc2ncnn2C1c1cccc(OC)c1OC (stereo not drawn) ?
L major viab: 99.9; WT yeast gro inh: inactive; Calpain2 inh: inactive; Cl transport mod: inactive

How did COc1cc(/C=C2\NC(=S)N(C)C2=O)ccc1O do in these assays?
L major viab: inactive; WT yeast gro inh: inactive; Calpain2 inh: inactive; Cl transport mod: inactive; ROMK mod: inactive

What do the screens show for `Cc1ccc(-n2nnnc2SCCNS(=O)(=O)c2ccccc2)cc1C`?
L major viab: inactive; WT yeast gro inh: inactive; Calpain2 inh: inactive; Cl transport mod: inactive

How did CC(C)c1ccc(OCC(=O)NC2=NCCS2)cc1 do in these assays?
L major viab: inactive; WT yeast gro inh: inactive; Calpain2 inh: inactive; Cl transport mod: inactive; ROMK mod: inactive

How did O=C(CCl)N(Cc1ccccc1)c1ccccc1 do in these assays?
L major viab: 78.8; WT yeast gro inh: inactive; Calpain2 inh: inactive; Cl transport mod: inactive; ROMK mod: inactive

How did COc1cc2c(cc1OC)C(COc1ccccc1OC)N(C(=O)C(C)C)CC2 (stereo not drawn) do in these assays?
L major viab: inactive; WT yeast gro inh: inactive; Calpain2 inh: inactive; Cl transport mod: inactive; ROMK mod: inactive

How did CC(C)CC(=O)NC(=S)Nc1ccc(N2CCOCC2)c(Cl)c1 do in these assays?
L major viab: inactive; WT yeast gro inh: inactive; Calpain2 inh: inactive; Cl transport mod: inactive; ROMK mod: inactive

What do the screens show for `CC(C)N(CCNCC(O)COc1ccc(C(C)(C)c2ccccc2)cc1)C(C)C` (stereo not drawn)?
L major viab: 94; WT yeast gro inh: inactive; Calpain2 inh: inactive; Cl transport mod: inactive; ROMK mod: inactive

Results for S=C(NC1CCCCC1)N1CCn2cccc2C1c1cccnc1 (stereo not drawn) ?
L major viab: 97.6; WT yeast gro inh: inactive; Calpain2 inh: inactive; Cl transport mod: inactive; ROMK mod: inactive

What do the screens show for `O=C(c1ccccc1)c1c(O)nc(-c2ccccc2)n(-c2ccccc2)c1=O`?
L major viab: inactive; WT yeast gro inh: inactive; Calpain2 inh: inactive; Cl transport mod: inactive; ROMK mod: inactive

Results for CCN(CC(O)Cn1c2ccccc2c2ccccc21)S(=O)(=O)c1ccc(F)cc1 (stereo not drawn) ?
L major viab: inactive; WT yeast gro inh: 65; Calpain2 inh: 69; Cl transport mod: inactive; ROMK mod: inactive

Results for COc1ccc(/C=C2/CCc3ccccc3C2=O)cc1OC ?
L major viab: 52; WT yeast gro inh: inactive; Calpain2 inh: inactive; Cl transport mod: inactive; ROMK mod: inactive

How did COc1ccc(C(=O)O/N=C(\N)c2ccncc2)cc1OC do in these assays?
L major viab: inactive; WT yeast gro inh: inactive; Calpain2 inh: inactive; Cl transport mod: inactive; ROMK mod: inactive

How did CCOCCCNS(=O)(=O)c1ccc(NC(=O)N2c3ccccc3Sc3ccccc32)cc1 do in these assays?
L major viab: 100; WT yeast gro inh: inactive; Calpain2 inh: inactive; ROMK mod: inactive

What do the screens show for `COCCNCC(O)CON=C1c2ccccc2-c2ccccc21` (stereo not drawn)?
L major viab: inactive; WT yeast gro inh: inactive; Calpain2 inh: inactive; Cl transport mod: inactive; ROMK mod: inactive

How did CCOc1ccc(-c2ccc(SC)nn2)cc1 do in these assays?
L major viab: inactive; WT yeast gro inh: 68; Calpain2 inh: inactive; Cl transport mod: inactive; ROMK mod: inactive

Results for CNC(=O)c1oc(-c2ccc(Cl)cc2)nc1C ?
L major viab: inactive; WT yeast gro inh: inactive; Calpain2 inh: inactive; Cl transport mod: inactive; ROMK mod: inactive

How did Cc1cc(C)c(C)c(OCCCOc2cccc3cccnc23)c1 do in these assays?
L major viab: inactive; WT yeast gro inh: 89.4; Calpain2 inh: inactive; Cl transport mod: inactive; ROMK mod: inactive

What do the screens show for `Cc1ccc(/C=C2\SC(N3CCCC3)=NC2=O)cc1`?
L major viab: inactive; WT yeast gro inh: inactive; Calpain2 inh: inactive; Cl transport mod: inactive; ROMK mod: inactive

What do the screens show for `CCC(C)[C@H](NC(=O)N1CCCCCC1)C(=O)OC` (stereo partly drawn)?
Calpain2 inh: inactive; Cl transport mod: inactive

What do the screens show for `CC(=O)Nc1nc2ccccc2n1Cc1ccccc1C`?
L major viab: 96; WT yeast gro inh: inactive; Calpain2 inh: inactive

How did CCn1c2ccccc2c2cc(/C=N/NC(=O)c3ccccc3C)ccc21 do in these assays?
L major viab: inactive; WT yeast gro inh: inactive; Calpain2 inh: inactive; Cl transport mod: inactive

What do the screens show for `O=C(Nc1ccc([N+](=O)[O-])cn1)c1ccc2c(c1)OCO2`?
L major viab: inactive; WT yeast gro inh: inactive; Calpain2 inh: inactive; Cl transport mod: inactive; ROMK mod: inactive

Results for c1ccc(-c2oc3ncnc(NCCCn4ccnc4)c3c2-c2ccccc2)cc1 ?
L major viab: 100; WT yeast gro inh: 73; Calpain2 inh: inactive; ROMK mod: inactive

Results for COc1ccc(NC(=O)CC2C(=O)N(CCc3ccccc3)C(=S)N2Cc2cccnc2)cc1 (stereo not drawn) ?
L major viab: 85; WT yeast gro inh: inactive; Calpain2 inh: inactive

Results for COc1ccc(NC(=S)NCCSc2ccc(Cl)cc2)c(OC)c1 ?
L major viab: 100; WT yeast gro inh: 73; Calpain2 inh: inactive; Cl transport mod: inactive
